Consider 40 compounds from ChEMBL document CHEMBL1157539, “Thousands of chemical starting points for antimalarial lead identification” (Nature, 2010).

This experiment concerns HepG2. Description: GSK_TCMDC: Percent inhibition of human HepG2 cell line. Test compounds present at 10uM. In kind it is functional.
In general, Inhibition refers to the relative decrease from the control value, in per cent. The compound `COc1cc(NC(=O)c2nn(CCCN3CCC(N4CCCC4)CC3)cc2-c2ccc(Cl)c(Cl)c2)cc(OC)c1OC` displayed an Inhibition of 76%.
The same measure for `O=C(NCCCN1CCOCC1)c1ccc(-c2cccc(NC(=O)c3ccc(Cl)c(Cl)c3)c2)cc1`: 3%; for `CCN(CC)CCN(Cc1ccc(-c2ccc(C(F)(F)F)cc2)cc1)C(=O)Cn1c(CCc2cccc(F)c2F)cc(=O)c2c1CCCC2.O=C(O)C(O)C(O)C(=O)O`: 93%; for `Cc1c(F)cc(C(=O)NC2CC2)cc1-c1ccc2c(cnn2S(=O)(=O)c2ccc(Cl)s2)c1`: 24%.
Regarding `Cc1cc2nc(-c3ccc(C(=O)NCc4ccc(Cl)c(Cl)c4)cc3)[nH]c2cc1C`, the Inhibition is recorded as 6%.
The compound `CC(C)CC1(C(=O)OC(C)(C)C)CC(C(=O)OC(C)(C)C)C(c2cccs2)N1C(=O)c1ccc(C(C)(C)C)cc1` (stereo not given) had an Inhibition of 21%.
The same measure for `CN1CCc2cc(O)c(NS(=O)(=O)c3ccc(-c4ccc(Cl)cc4)cc3)cc2CC1.Cl`: 7%; for `COc1ccc2nccc(N3CCC(NCc4ccc5c(n4)NC(=O)CS5)CC3)c2n1`: 14%; for `O=C(O)C(F)(F)F.OCC1CCN(Cc2cccc(-c3ccc(-c4nc5cc(C(F)(F)F)ccc5[nH]4)cc3)c2)CC1`: 25%.
`CNCCNCc1cccc(-c2ccc(-c3nc4cc(C(F)(F)F)ccc4[nH]3)s2)c1.O=C(O)C(F)(F)F` displayed an Inhibition of 31%.
Consider `OC(CNc1ccnc(Nc2ccc(Cl)cc2)n1)c1ccc(C(F)(F)F)cc1` (stereo not given), for which the Inhibition came out at 0%.
`COc1c(C2CCN(CCCCNC(=O)c3cccc(-c4ccc(C(F)(F)F)cc4)c3)CC2)ccc2c1CCCC2` had an Inhibition of 50%.
Compound `CC(C)C[C@H](NC(=O)c1cc2ccccc2s1)C(=O)N[C@H]1CCN(Cc2ccc(OC[C@@H]3CCCN3C)c(Cl)c2)C1.O=C(O)C(F)(F)F` gave an Inhibition of 83%.
The compound `Cc1cccc2nc(-c3ccc(-c4cccc(CN5CCCC(N)C5)c4)s3)[nH]c12.O=C(O)C(F)(F)F` (stereo not given) displayed an Inhibition of 17%.
The same measure for `CCOC(=O)c1cnc2c(OC)cc(OC)c(Cl)c2c1Nc1cccc(C)c1C`: 5%.
The compound `Cc1[nH]c(C)c(-c2ccc(-c3cccc(Cl)c3)nc2)c(=O)c1Br` returned an Inhibition of 10%.
`COc1ccc(NC(=O)/C=C/c2ccccc2Cl)cc1OCCN1CCC(O)(c2ccc(Cl)c(C(F)(F)F)c2)CC1.Cl` gave an Inhibition of 37%.
The same measure for `Cc1ccc(CNC(=O)c2cc3c(=O)n4cccc(C)c4nc3n(CCN3CCOCC3)c2=N)cc1`: 31%; for `COc1ccc(-c2ccc([N+](=O)[O-])cc2C(=O)NCC(C)Oc2ccc(C(F)(F)F)cc2)cc1` (stereo not given): 6%.
The compound `CO/C(=C\C=C/c1cc2cc(Cl)c(Cl)cc2[nH]1)C(=O)NC1CC(C)(C)N(C)C(C)(C)C1` returned an Inhibition of 65%.
Turning to `COc1ccc2nccc(N3CCC(CCNCc4ccc5c(n4)NC(=O)CS5)CC3)c2c1.Cl`, the Inhibition turned out to be 55%.
On to `O=C(O)C(F)(F)F.O=S(=O)(NCCN1CCCC1)c1ccc(-c2ccc(CNCc3ccccc3)cc2)cc1`, for which the Inhibition is reported as 47%.
For `ON=C1CCc2cc(-c3cc(-c4ccc(OC5CCNCC5)cc4)oc3-c3ccncc3)ccc21`, the Inhibition was 34%.
Turning to `CN(C)Cc1cc(Nc2ccnc3cc(Cl)ccc23)ccc1O.Cl`, the Inhibition stood at 36%.
Compound `Br.CCC(ON1C(N)=NC(N)=NC1(C)C)c1ccc(Cl)cc1` (stereo not given) had an Inhibition of 68%.
For `CCN(CC)/C(=N\C(=N)NCCCCCCNC(=N)/N=C(\Nc1ccc(Cl)cc1)N(CC)CC)Nc1ccc(Cl)cc1`, the Inhibition is recorded as 1%.
`Clc1cc(Nc2ccnc3ccc(Br)cc23)ccc1Oc1ccc2ccccc2c1Cl` gave an Inhibition of 5%.
The same measure for `CCCCCCCCN1CCCN(C(=O)c2cccc(NC(=O)Nc3ccc4ccccc4c3)c2)CC1.O=C(O)C(F)(F)F`: 39%; for `CN1CCN(CC(O)CNC(=O)Nc2ccc(Cl)cc2)CC1.O=C(O)C(F)(F)F` (stereo not given): 1%; for `COc1cc(F)c2nccc([C@@H](O)CN3CCC(NCc4ccc5c(n4)NC(=O)CS5)C(F)C3)c2c1.Cl` (stereo not given in full): 32%.
`CCc1c(C)c(C#N)c2nc3ccccc3n2c1NCc1ccco1` showed an Inhibition of 0%.
For the compound `COc1ccc(Nc2ncc(C#N)c(Nc3ccccc3C(N)=O)n2)cc1N1CCN(C)CC1.Cl`, the Inhibition worked out at 56%.
For `O=C(/C=C/c1ccc(Cl)c(Cl)c1)NCCCCCN1CCCN(C(=O)Nc2cc(F)cc(F)c2)CC1`, the Inhibition is listed as 4%.
For the compound `CN1CCN(c2ccc(Nc3ncc(C#N)c(Nc4ccccc4C(N)=O)n3)cc2)CC1.Cl`, the Inhibition is listed as 43%.
In turn, `CC(C)C[C@H](NC(=O)c1ccc(OCCN2CCOCC2)cc1)C(=O)N[C@H](/C=N/N1CCN(C)C1=O)CCc1ccccc1` returned an Inhibition of 3%.
Consider `Cl.O=C(CNC1=NCCN1)Nc1ccc(NC(=O)Nc2ccc(NC(=O)CNC3=NCCN3)cc2)cc1`, for which the Inhibition worked out at 0%.
In the case of `COc1cccc(NC(=O)[C@H](C(C)C)n2c(=O)[nH]c3ccccc3c2=O)c1`, the Inhibition turned out to be 0%.
For `Cc1cc(Nc2ccc(C)c(Cl)c2)n2nc(C(F)(F)F)nc2n1`, the Inhibition was 2%.
As for `CN1CCN(c2ccc(Nc3nccc(-c4cnn5ncccc45)n3)cc2Cl)CC1`, the figure is 65%; as for `O=C(O)C(F)(F)F.O=S(=O)(NCCN1CCCC1)c1cccc(-c2ccccc2CNC2Cc3ccccc3C2)c1`, 35%.
